Results filed as inconclusive are left out. Unmarked numbers belong to inactive results. The source made the active and inactive calls. The call rests on the fitted dose curve; in most records, active means well fitted cell-killing curve with a large enough effect; inconclusive means small, poorly fitted or top-dose-only effect, or effect the other way; inactive means no such curve, though single readings can be large or run the other way.
Assay: qHTS of pediatric cancer cell lines to identify multiple opportunities for drug repurposing: Confirmatory screen for Rh30 cells (AID 1347126); further: nearly all actives have a fitted effect of over 55% in size
Details: Rh30 rhabdomyosarcoma cell viability; series mostly up to 45.9 µM; activity change, negative = cytotoxic: at the top concentration
From the text: Drug repurposing or repositioning has been offered as a strategy for drug development in oncology programs. This approach has special potential for childhood cancers and other rare or orphan diseases, where the expected return on new drug development has been a disincentive to pharmaceuticals.
In this project we exploit the poly-pharmacology of drugs to discover new indications via phenotypic screening of a panel of 19 well-characterized cell lines derived from solid tumors seen in children and adolescents. The goal is to identify approved drugs with previously unrecognized anticancer properties that has the potential to reveal new mechanisms and biological processes involved in carcinogenesis or drug resistance. We employed a titration-based paradigm (quantitative high-throughput screening or qHTS), where all compounds were tested at multiple concentrations for their effect on cell viability. Concentration-response curves (CRCs) were derived directly from the primary screen, and both potency and efficacy values were used to identify compounds with robust bioactivity profiles. We screened the NIH Chemical Genomics Center (NCGC) Pharmaceutical Collection (NPC) and Mechanism Interrogation Plate (MIPE) small molecule collections of approved and investigational compounds against these cell lines; and measured metabolically active cells after 48 hours of compound treatment as a proxy for cell viability.
Assay Submitter: Nathalia J. Martinez, National Center for Advancing Translational Sciences, National Institutes of Health, Rockville, MD, USA; email: natalia.martinez@nih.gov
[1] Shen, M et al. Quantitative high-throughput phenotypic screening of pediatric cancer cell lines identifies multiple opportunities for drug repurposing. Oncotarget 2017 Dec 19;9(4):4758-4772. PMID 29435139.
The cells were obtained from University of North Carolina (UNC), Pediatric Preclinical Testing Program (PPT), and Coriell Institute (CI).
qHTS cell viability assay:
Cells were assayed in growth media at a density of 500-1,000 cells/well. Five microliters of cells were dispensed into 1,536-well, white, solid-bottom, TC-treated plates (Greiner Bio One) using a multidrop dispenser and incubated at 37 degrees C, 5% CO2, under a humidified atmosphere for 5 hours. Twenty-three nanoliters of compounds and controls (neutral control DMSO or positive control bortezomib at final concentration of 2.3 µM) were subsequently transferred by Kalypsys pintool. For primary screens, the MIPE collection was tested at 11-point dilutions (final concentrations range from 0.78 nM to 46 µM) and the NPC collection at 8-point dilutions (final concentrations range from 0.59 nM to 46 µM). Compounds tested in follow-up screens were assayed at 11-point dilutions. Cells were incubated for 48 hours, followed by addition of 3 µL of CellTiter-Glo (Promega). After a 15 min incubation at room temperature, samples were analyzed for luminescence intensity using a ViewLux High-throughput CCD imager equipped with clear filters.
On the % scale 0 is the no-effect control and ±100 the full control effect; potency means the concentration at half of the fitted maximal effect.

Row | SMILES | activity change, negative = cytotoxic | Potency
1 | O=C(O)CCCOc1ccc(Cl)cc1Cl | 0% [at 97.2 µM] | –
2 | CC(C)(O)C=CC(=O)[C@](C)(O)[C@H]1[C@H](O)C[C@]2(C)[C@@H]3CC=C4[C@@H](C=C(O)C(=O)C4(C)C)[C@]3(C)C(=O)C[C@@]12C | – | 0.827 µM (active)
3 | O=[N+]([O-])c1c(Cl)c(Cl)cc(Cl)c1Cl | 5.88% [at 97.2 µM] | –
4 | CC(C)N[C@@H]1CCn2c(=O)[nH]c3cccc(c32)[C@@H]1O | 8.35% | –
5 | CC(=Cc1csc(C)n1)[C@@H]1C[C@H]2O[C@]2(C)CCC[C@H](C)[C@@H](O)[C@@H](C)C(=O)C(C)(C)[C@@H](O)CC(=O)O1 | -46.3% | –
6 | CC(C)(C)C(O)C(Oc1ccc(Cl)cc1)n1cncn1 (stereo unspecified) | 0% [at 97.2 µM] | –
7 | CS(=O)(=O)c1ccc(C(=O)C2C(=O)CCCC2=O)c([N+](=O)[O-])c1 | 11.2% [at 97.2 µM] | –
8 | CC[C@@]1(O)C(=O)OCc2c1cc1n(c2=O)Cc2cc3ccccc3nc2-1 | – | 0.737 µM (active)
9 | CCCN1CCO[C@@H]2c3cc(O)ccc3OC[C@@H]21 | – | 8.27 µM (active)
10 | S=C(SSC(=S)N1CCCCC1)N1CCCCC1 | – | 36.9 µM (active)
11 | Cc1ccccc1-n1c(Cn2cnc3c(N)ncnc32)nc2cccc(C)c2c1=O | 14.8% | –
12 | O=C(O)COc1nc(Cl)c(Cl)cc1Cl | 5.21% [at 97.2 µM] | –
13 | Cc1ccccc1-n1c(Cn2ncc3c(N)ncnc32)nc2cccc(C)c2c1=O | 5.57% | –
14 | CC(=O)[O][Hg][c]1ccccc1 | – | 1.31 µM (active)
15 | O=C(Nc1ccncc1)C(=O)c1cn(Cc2ccc(Cl)cc2)c2ccccc12 | -16.3% | –
16 | CO[C@H]1CCC(O[C@H]2C[C@H]([C@]3(C)CC[C@]4(C[C@H](O)[C@@H](C)[C@@H]([C@@H](C)C=C(C)C(=O)[C@H](C)C[C@H](C)C(=O)O)O4)O3)O[C@]3(O[C@@H]([C@H]4O[C@@](O)(CO)[C@H](C)C[C@H]4C)C[C@H]3C)[C@H]2C)O[C@H]1C (stereo partly specified) | -18% | –
17 | Cc1c(N)nc([C@H](CC(N)=O)NC[C@@H](N)C(N)=O)nc1C(=O)N[C@H](C(=O)N[C@@H](C)[C@H](O)[C@@H](C)C(=O)N[C@@H](C(=O)NCCc1nc(-c2nc(C(=O)NCCC[S+](C)C)cs2)cs1)[C@@H](C)O)C(O[C@H]1O[C@H](CO)[C@H](O)[C@@H](O)[C@@H]1O[C@H]1O[C@H](CO)[C@@H](O)[C@H](OC(N)=O)[C@H]1O)c1cnc[nH]1 (stereo partly specified) | -17.8% | –
18 | C[C@@H]1CC[C@@]2(OC1)O[C@H]1C[C@H]3[C@@H]4CC=C5C[C@@H](O[C@@H]6O[C@H](CO)[C@@H](O[C@@H]7O[C@@H](C)[C@H](O)[C@@H](O)[C@@H]7O)[C@H](O)[C@@H]6O[C@@H]6O[C@@H](C)[C@H](O)[C@@H](O)[C@@H]6O)CC[C@]5(C)[C@@H]4CC[C@]3(C)[C@@H]1[C@H]2C | – | 4.14 µM (active)
19 | C[C@H]1CCCC=CC2C[C@H](O)C[C@@H]2[C@H](O)C=CC(=O)O1 (stereo partly specified) | – | 3.69 µM (active)
20 | COc1cc2cc(c1Cl)N(C)C(=O)C[C@H](OC(=O)C(C)C)[C@]1(C)O[C@H]1[C@H](C)[C@@H]1C[C@@](O)(NC(=O)O1)[C@H](OC)C=CC=C(C)C2 | -4.63% | –
21 | COc1cc([C@@H]2c3cc4c(cc3[C@@H](O)C3COC(=O)C32)OCO4)cc(OC)c1O (stereo partly specified) | 0.574% | –
22 | C[C@@H]1O[C@@H](O[C@@H]2C=C3CC[C@@H]4[C@@H](CC[C@]5(C)[C@H](c6ccc(=O)oc6)CC[C@@]45O)[C@@]3(C)CC2)[C@H](O)[C@H](O)[C@H]1O | – | 0.0465 µM (active)
23 | CC1=C(O)C(=O)C=C2C1=CC=C1[C@@]2(C)CC[C@@]2(C)[C@@H]3C[C@](C)(C(=O)O)CC[C@]3(C)CC[C@]12C | – | 1.85 µM (active)
24 | O=c1[nH]c2ccc(Cl)cc2c(N[C@@H]2CN3CCC2CC3)c1-c1nc2ccccc2[nH]1 | – | 5.22 µM (active)
25 | COC1=CC(C)=C[C@@H](C)[C@@H](O)[C@@H](C)CC(C)=CC=C[C@H](OC)[C@H]([C@@H](C)[C@@H](O)[C@H](C)[C@@]2(O)C[C@@H](O)[C@H](C)[C@@H](C(C)C)O2)OC1=O | – | 10.4 µM (active)
26 | CCC(=O)OC1CCC2C3CCC4=CC(=O)CC[C@@]4(C)C3CC[C@]12C (stereo partly specified) | -2.18% | –

From PubChem BioAssay (NCATS)
